Laboratory results published in PubChem BioAssay (NCI).
This is part of a sample that, as a whole, favours compounds with a hit. Of some 83,000 tested, about 20% had one in any assay.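 Cells were grown in 96-well plates and exposed to the test compound at a single concentration for 48 hours; results are reported as percent growth, with values below 10 considered active.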 Calls of active or inactive are those of the source.

Tests used:
Assay in all cases: NCI-60 one-dose screen, 48 h (100 = growth as untreated, 0 = no growth, -100 = all killed)
Conditions in all cases: 10 µM unless noted
[1] = tested on: SK-MEL-2 melanoma
[2] = tested on: EKVX NSCLC
[3] = tested on: SN12C renal
[4] = tested on: UO-31 renal
[5] = tested on: TK-10 renal
[6] = tested on: ACHN renal
[7] = tested on: CAKI-1 renal
[8] = tested on: A498 renal
[9] = tested on: CCRF-CEM leukemia
[10] = tested on: MOLT-4 leukemia
[11] = tested on: SR leukemia
[12] = tested on: RPMI-8226 leukemia
[13] = tested on: OVCAR-8 ovarian
[14] = tested on: OVCAR-5 ovarian
[15] = tested on: OVCAR-4 ovarian
[16] = tested on: SK-OV-3 ovarian
[17] = tested on: OVCAR-3 ovarian
[18] = tested on: HS 578T breast
[19] = tested on: NCI/ADR-RES ovarian
[20] = tested on: IGROV1 ovarian

Measured: growth

COC(=O)c1cc2cc(-c3ccc(OC)cc3)cnc2[nH]1
active: [1] 8.37% | [7] -2.35% | [12] -5.41% | [13] 8.62% | [16] 1.35% | [17] -55.7% | [19] -35.6%
inactive: [2] 47% | [3] 51.9% | [4] 34.9% | [5] 38.9% | [6] 44% | [8] 28.1% | [9] 22.3% | [10] 22.8% | [11] 10.7% | [14] 44.9% | [15] 30.2% | [18] 33.8%

Cn1ccc(=O)c(S(N)(=O)=O)c1
inactive: [1] 99.8% | [2] 89.3% | [3] 101% | [4] 69% | [5] 113% | [6] 95.5% | [7] 67.2% | [8] 107% | [9] 99.9% | [10] 94.4% | [11] 72.5% | [12] 66.5% | [13] 101% | [14] 94.3% | [15] 95.8% | [16] 126% | [20] 124% | [17] 112% | [18] 104% | [19] 94.8%

C/C(=N/NC(=S)Nc1ccccc1)c1nc2ccc(Cl)cc2[nH]1
active: [1] -93.6% | [2] -23.6% | [3] -37.4% | [4] -35.5% | [5] -39.1% | [6] 7.65% | [7] 9.36% | [8] -81.4% | [9] 1.46% | [10] -16.7% | [11] -36.1% | [12] 5.52% | [13] -39.8% | [14] -35.8% | [15] -79.3% | [16] -17.7% | [20] 7.58% | [17] -59.5% | [19] -12.7%

CC(C)CSc1nc(NN)c(C#N)c(-c2ccc(F)cc2)n1
inactive: [1] 67.9% | [2] 89.4% | [3] 79.9% | [4] 55.8% | [5] 92.1% | [6] 60.6% | [7] 67.9% | [8] 68.2% | [9] 61.6% | [10] 80.3% | [11] 74.8% | [12] 61.2% | [13] 72% | [14] 89.4% | [15] 57.8% | [16] 60.9% | [17] 59.1% | [18] 78.3% | [19] 50.8%

COc1cc2c(cc1O)CCN1C[C@@H](CC(C)C)[C@@H](O)C[C@@H]21
inactive: [1] 98.1% | [2] 95.3% | [3] 94.3% | [4] 88.4% | [5] 97% | [6] 103% | [7] 91.4% | [8] 107% | [9] 107% | [10] 95.4% | [11] 103% | [12] 92.5% | [13] 101% | [14] 94.3% | [15] 98.6% | [16] 107% | [17] 108% | [18] 114% | [19] 98.2%

NC(=S)N/N=C1\CCCC(C(F)(F)F)C1 (centres undefined)
inactive: [1] 102% | [2] 84.7% | [3] 85.1% | [4] 64.8% | [5] 112% | [6] 91.8% | [7] 87.5% | [8] 128% | [9] 45.5% | [10] 74.5% | [11] 78.7% | [12] 71.1% | [13] 84.5% | [14] 103% | [15] 97.7% | [16] 108% | [20] 13.7% | [18] 111% | [19] 87.7%

O=c1ccn(C2CC(O)C(O)C(CO)O2)c(=O)[nH]1 (centres undefined)
active: [9] 7.45%
inactive: [1] 145% | [2] 110% | [3] 92.5% | [4] 85% | [5] 121% | [6] 116% | [7] 97% | [8] 118% | [10] 102% | [11] 123% | [12] 85.7% | [13] 116% | [14] 108% | [15] 108% | [16] 114% | [17] 123% | [18] 120% | [19] 113%

Cc1cc(N/N=C/c2nc(-c3ccccc3)oc2C)c2cc(Br)ccc2n1
active: [11] -4.64% | [15] 1.21%
inactive: [1] 106% | [2] 107% | [3] 32.3% | [4] 78.1% | [5] 101% | [6] 89.9% | [7] 80% | [8] 66.1% | [9] 27.7% | [10] 50.5% | [12] 11.9% | [13] 42.5% | [14] 96.3% | [16] 78.3% | [20] 78.6% | [18] 85.8% | [19] 78.9%

CN1CCN(CCCOc2ccc3nc(Nc4ccc(Cl)c(C(F)(F)F)c4)ccc3c2)CC1
inactive: [1] 89.9% | [2] 71.8% | [3] 63.9% | [4] 69.6% | [5] 75.9% | [6] 55.9% | [7] 83.8% | [8] 101% | [9] 17.6% | [10] 19.1% | [12] 18.1% | [13] 73.6% | [14] 72.1% | [15] 66.6% | [16] 91.4% | [20] 46.2% | [17] 59.3% | [18] 46% | [19] 62.8%
active: [11] 2.08%

COc1cccc(CC(C)=C(c2ccc(OCCN3CCCCC3)cc2)c2ccc(OCCN3CCCCC3)cc2)c1
inactive: [2] 18% | [5] 32.5% | [14] 24% | [16] 76.9%
active: [1] -65.4% | [3] -42.3% | [4] -92.2% | [6] -88.4% | [7] -46.8% | [8] 8.39% | [9] -31.8% | [10] -34.3% | [11] -41.2% | [12] -45.8% | [13] -50.3% | [15] -49% | [20] -10.5% | [17] -40.7% | [18] -50% | [19] -13.3%

O=C(N/N=C/C=C\c1ccccc1)C(=O)N/N=C/C=C/c1ccccc1
inactive: [1] 109% | [2] 111% | [3] 92.6% | [4] 91.3% | [5] 104% | [6] 125% | [7] 105% | [8] 127% | [9] 108% | [10] 109% | [11] 103% | [12] 102% | [13] 105% | [14] 112% | [15] 112% | [16] 111% | [20] 106% | [18] 116% | [19] 110%

CCCN=C1NC(=O)/C(=C/c2nc(-c3ccc(OC)cc3)n3ccccc23)S1
active: [18] -8.63%
inactive: [1] 95.2% | [2] 115% | [3] 83.8% | [4] 91.8% | [5] 91.1% | [6] 62.7% | [7] 123% | [8] 103% | [9] 84.9% | [10] 76.5% | [11] 62.5% | [12] 74% | [13] 86.7% | [14] 104% | [15] 87.5% | [16] 98.1% | [20] 94% | [19] 83.6%

CCCCCCCCCCCCNC(=O)[C@H]1CSC(c2cc(Br)cs2)N1 (some centres undefined)
active: [1] -58.7% | [2] -64% | [3] -53.5% | [4] -76% | [5] -80.1% | [9] -42.1% | [10] -59.8% | [11] -31.3% | [13] -64.8% | [14] 9.52% | [15] -72.4% | [16] -42.5% | [20] -54.1% | [17] -50.8% | [18] -41.2% | [19] -22.3%
inactive: [6] 14.3% | [7] 77.9% | [8] 76.8% | [12] 37.7%

NC(=O)c1c(NC(=S)Nc2ccc(OC(F)(F)F)cc2)sc2c1CCC1(C2)OCCO1
inactive: [1] 93.9% | [2] 93.1% | [3] 95.4% | [4] 88% | [5] 106% | [6] 99.9% | [7] 93.6% | [8] 90.4% | [9] 93.8% | [10] 87.3% | [11] 92.1% | [12] 93.2% | [13] 99.7% | [14] 91.9% | [15] 95.3% | [16] 89.9% | [20] 96.3% | [18] 79.5% | [19] 98.9%

COc1cc(C(=O)/C=C/c2c(C)n([O-])c3ccc(C(F)(F)F)cc3[n+]2=O)cc(OC)c1OC
inactive: [1] 95.5% | [2] 115% | [3] 88.3% | [4] 47.1% | [5] 42.4% | [6] 53.6% | [8] 115% | [9] 36.6% | [10] 65.4% | [11] 24.4% | [12] 59.6% | [14] 122% | [15] 89.5% | [16] 87.3% | [18] 119% | [19] 75.7%
active: [7] -11.9% | [13] 8.63% | [17] -18.9%

Cc1nn(-c2ccc([N+](=O)[O-])cc2)c2ncnc(NCCc3ccccc3)c12
inactive: [1] 110% | [2] 52.6% | [3] 102% | [4] 79.7% | [5] 108% | [6] 99.8% | [7] 87.2% | [8] 81.7% | [9] 100% | [10] 64.7% | [11] 62.3% | [12] 96.9% | [13] 98.4% | [14] 101% | [15] 109% | [16] 101% | [20] 99.2% | [17] 112% | [18] 101% | [19] 102%
